Laboratory results taken from PubChem BioAssay AID1950 (The Scripps Research Institute Molecular Screening Center, 2009).
Among all 300,000 compounds or so, about 1,000 (0.33%) were called active. Only a selection was taken, and actives are over-represented in it overall. Unmarked numbers belong to inactive results. Rule as the data show it: active = inhibition above about 28%; inactive = the rest.

These compounds were tested on EBNA-1 (Epstein-Barr virus nuclear antigen 1), Human herpesvirus 4 (assay: blockers of EBV EBNA-1 binding to DNA – biochemical, fluorescence polarization, primary screen (AID 1950)). Conditions: EBNA-1 DNA binding, at 14.8 µM, hits give high values.
`COc1cc(NS(=O)(=O)c2ccc(N=Cc3c(C)[nH]n(-c4ccccc4)c3=O)cc2)nc(OC)n1` gave an inhibition of 14.1%. `CCCCNC(=O)CSc1nc2ccc(NC(=O)CSc3nnc(N)s3)cc2s1` gave an inhibition of 6.23%. In the case of `COc1ccc(CCNC(=S)N2CCN(S(=O)(=O)c3ccc(F)cc3)CC2)cc1`, the inhibition is reported as 34.3% (active). `COc1ccc2[nH]c3nc(SCC(=O)NC4CC4)nnc3c2c1` was tested, and the inhibition was -0.29%. Compound `O=C(COc1ccc([N+](=O)[O-])cc1)Nc1cccc(C(=O)Nc2ccccc2C(=O)O)c1` has an inhibition of 8.21%. Compound `Cc1cc(C)cc(NC(=O)NCc2ccccn2)c1` has an inhibition of -7.86%. For `Cc1cccc(N=Nc2c(C)[nH]n(-c3ccccc3)c2=O)c1`, the inhibition was -10.4%. `COc1ccc(CNc2nc3c(c(=O)[nH]c(=O)n3C)n2Cc2ccccc2)cc1` was tested, and the inhibition was 28.1% (active). In the case of `CC(=O)CC[C@@H](C)O[C@@H]1OC(C)[C@H](O)CC1O` (some centres undefined), the inhibition is reported as 4.39%. Work on `CC(=O)c1ccc(NC(=O)C2CC(=O)Nc3nc4ccccc4n32)cc1` (centres undefined) yielded an inhibition of -7.52%. `CCCCNC(=O)CSc1nc2ccc(NC(=O)CSc3nnc(COc4ccccc4C)n3C)cc2s1` gave an inhibition of -11.7%. Compound `CC(=O)c1cc2c(cc1NC(=O)Cn1nc(-c3ccc(F)cc3)ccc1=O)OCO2` has an inhibition of -3.93%. With `CCOCCCN(C)C1CCN(C(=O)c2oc3ccccc3c2NC(=O)Cc2cccc([N+](=O)[O-])c2)CC1` the inhibition was -6.1%. Work on `CC(Oc1ccc(Br)cc1)C(=O)NCC(c1ccco1)N1CCCCC1` (centres undefined) yielded an inhibition of -5.29%. `COc1cccc(CNS(=O)(=O)c2csc(C(N)=O)c2)c1` gave an inhibition of -4.82%. Work on `C=CCN(c1ccc(Cl)cc1)S(=O)(=O)c1cccc(C(=O)OCC(=O)N(C)C)c1` yielded an inhibition of 11.1%. `CCOC(=O)CSc1nnc(NC(=O)C2CC(=O)N(c3ccc(F)cc3)C2)s1` (centres undefined) was tested, and the inhibition was 6.41%. `NC(=O)C(Cc1ccccc1)NC(=O)C12CC3CC(CC(C3)C1)C2` (centres undefined) gave an inhibition of 3.55%. For `Nc1nnc(SCC(=O)Nc2ccc3nc(SCC(=O)Nc4ccccc4)sc3c2)s1`, the inhibition was 45.6% (active). For `OC(COc1ccc(CN2CCSCC2)cc1)CN1CCCCC1` (centres undefined), the inhibition was 3.92%. `COc1ccc(CCNC(=S)N2CCN(S(=O)(=O)c3ccc(Cl)cc3)CC2)cc1` showed an inhibition of 7.36%. With `CCN(CC(=O)Nc1c(F)cccc1F)C(=O)CN1c2cccc3cccc(c23)S1(=O)=O` the inhibition was -4.49%. `CN(C)c1ccc(N/C=C/C(=O)C(F)(F)F)cc1` was tested, and the inhibition was 173% (active). Work on `CCC(=O)c1ccc(OC(=O)/C=C/c2cc(OC)c(OC)c(OC)c2)cc1` yielded an inhibition of 6.75%. For `COc1ccc(C(=O)Nc2cccc(NC(=O)c3ccc(OC)cc3OC)n2)c(OC)c1`, the inhibition was 64.7% (active). Work on `CCNS(=O)(=O)c1ccc(CCC(=O)N2CCN(c3cc(Cl)ccc3C)CC2)cc1` yielded an inhibition of -2.62%. For `Cc1cccc(C(=O)OCC(=O)Nc2sc3c(c2C#N)CCC3)c1`, the inhibition was 3.25%. In the case of `Cc1ccc2c(c1)C(O)(CC(=O)c1cccc(-n3cccc3)c1)C(=O)N2` (centres undefined), the inhibition is reported as 2.62%. `CCOc1ccc(NC(=O)c2ccc(NC(=O)COC(=O)c3ccc(NC(=O)CC#N)cc3)cc2)cc1` was tested, and the inhibition was 31.4% (active). Work on `CCC(=O)Nc1ccc(S(=O)(=O)NCC2CCCO2)cc1` (centres undefined) yielded an inhibition of 4.88%. Compound `Cc1ccn2c(=O)nc(SCC(=O)NCc3ccc(F)cc3)nc2c1` has an inhibition of -14.5%. `O=C(Nc1ccccc1)OCc1cn(-c2ccc(Cl)cc2)nn1` was tested, and the inhibition was 6.14%. `O=C1CC(Cc2ccc(Cl)cc2)C(=O)N1c1cc(Cl)ccn1` (centres undefined) was tested, and the inhibition was -3.65%. `O=C(CCC(=O)OCc1cccc(C(=O)Oc2ccccc2)c1)Nc1cccc2ccccc12` showed an inhibition of 0.44%. In the case of `Cc1nonc1NC(=O)c1oc2ccccc2c1C`, the inhibition is reported as 1.17%. Compound `O=[N+]([O-])c1cc(S(=O)(=O)Nc2cccc(Cl)c2)ccc1N=Nc1c(O)[nH]c2ccccc12` has an inhibition of -1.48%. With `CC(=O)C1=C(O)C(=O)N(c2ccc(Br)cc2)C1c1ccc([N+](=O)[O-])cc1` (centres undefined) the inhibition was -5.58%. `CCOc1ccc(S(=O)(=O)N2CCN=C2Cc2ccccc2)cc1C` gave an inhibition of 4.47%. `O=C(Nc1cccc(O)c1)c1ccc(C(=O)c2ccccc2)o1` gave an inhibition of 10.1%. Work on `Cc1ccc(OCCC(=O)OCC(=O)N2c3ccccc3NC(=O)C2(C)C)cc1` yielded an inhibition of -1.98%. Work on `COc1ccc(Cc2nnc(NC(=O)c3ccc(OC)cc3OC)s2)cc1` yielded an inhibition of -11.6%. `COC(=O)CSc1nc(C)c2ccc(OC)cc2n1` was tested, and the inhibition was 78.5% (active). Compound `CCCCCCCCCCCCC(NC(C)=O)(C(=O)OCC)C(=O)OCC` has an inhibition of -7.56%. Work on `Cc1ccc(CNC(=O)c2cccnc2Cl)cc1` yielded an inhibition of -0.4%. `CN(C)S(=O)(=O)c1cccc(-c2nn(-c3ccccc3)cc2/C=C2\SC(=S)N(CC(=O)O)C2=O)c1` showed an inhibition of 1.09%. In the case of `Cc1ccc(NC(=O)c2cc(-c3ccccc3O)n[nH]2)cc1C`, the inhibition is reported as -0.09%. `COC(=O)c1ccc(CSc2nc3ccccc3c(=O)n2-c2cccc(OC)c2)o1` gave an inhibition of -0.73%. For `C=CCN(C(=O)Nc1ccc2oc(C)nc2c1)c1ccccc1`, the inhibition was 14.4%. `Cc1ccc(S(=O)(=O)N(CC(O)CN2C(=O)NC(C)(C)C2=O)c2cccc([N+](=O)[O-])c2)cc1` (centres undefined) was tested, and the inhibition was -8.62%. `CCC(=O)Nc1ccc(S(=O)(=O)Nc2c(NC)c3ccccc3oc2=O)cc1` showed an inhibition of 8.74%. With `O=C(Nc1cccc(Br)c1)c1ccc2snnc2c1` the inhibition was -4.42%. Work on `CC(C)c1ccc(NC(=S)NC2CC3C=CC2C3)cc1` (centres undefined) yielded an inhibition of -1.5%. In the case of `COc1ccc(C)cc1NC(=O)NCc1ccccn1`, the inhibition is reported as 110% (active). `Cc1ccc(O)c(/C=N/NC(=O)COc2ccc3c(C)cc(=O)oc3c2)c1` was tested, and the inhibition was 27.9% (active). Compound `COc1ccc(NC2CCCN(C(=O)c3ccncc3)C2)cc1` (centres undefined) has an inhibition of 5.52%. For `N#Cc1nc(N)nc(N(c2ccccc2)c2ccccc2)n1`, the inhibition was 32.2% (active). Compound `CN1CCC(=NNC(=O)CN(c2cccc(Cl)c2)S(C)(=O)=O)CC1` has an inhibition of -1.28%. `Cc1cc(Nc2ccc(Br)cc2)nc2ccccc12` gave an inhibition of -8.6%. `CCOc1cccc(NC(=O)Cn2nc(-c3ccc4c(c3)OCCO4)ccc2=O)c1` was tested, and the inhibition was 35% (active). `O=C(Nc1ccccc1F)c1ccc(Cn2cc(Br)cn2)cc1` gave an inhibition of -6.22%. `CCOC(=O)c1ccc[n+](CC(=O)Nc2ccccc2OC(F)F)c1` showed an inhibition of -2.1%. `O=C(CN1CCCCC1)N1c2ccccc2Sc2ccc(C(F)(F)F)cc21` showed an inhibition of -8.22%. In the case of `Cc1cccc(N2Cc3ccccc3C2=NC(=O)c2ccc(Cl)nc2)c1`, the inhibition is reported as 17.6%. `CCN(CC(=O)Nc1c(F)cccc1F)C(=O)C1CCC1` gave an inhibition of -2.05%. With `Cc1ccc(C(=O)NNC(=O)c2cccs2)cc1` the inhibition was -0.94%. In the case of `Cc1ccc(C(=O)NNC(=O)c2cc3cc4ccccc4nc3s2)cc1`, the inhibition is reported as 66.7% (active). `O=C(Nc1cccc(NC(=O)c2cccc(F)c2)c1)c1ccccc1` was tested, and the inhibition was -2.13%. `CCc1ccccc1NC(=O)c1ccc2snnc2c1` showed an inhibition of -10.4%. For `COc1ccc(CCNC(=O)C2CCCN2C(=O)Nc2ccccc2)cc1OC` (centres undefined), the inhibition was 2.79%. Compound `CCOC(=O)Cc1csc(NC(=O)COc2ccc3c(C)cc(=O)oc3c2)n1` has an inhibition of -2.07%. Compound `CCCCNC(=O)C1(O)c2ccccc2NC(=O)N1c1ccc(Cl)cc1` (centres undefined) has an inhibition of -19.8%. With `Cc1sc2c(c1C)c(=O)n(-c1ccccc1)c(=O)n2CC(=O)NCC1CCCO1` (centres undefined) the inhibition was 1.39%. For `COc1ccc(CCn2c(NCCCN3CCOCC3)nc3c2c(=O)[nH]c(=O)n3C)cc1`, the inhibition was 5.1%. `COC(=O)C1=C(C)N(C(C)c2ccccc2)C(=O)/C1=C\c1ccco1` (centres undefined) gave an inhibition of 9.16%. In the case of `COc1ccc(C(C(=O)NCc2ccccc2)N(Cc2cccs2)C(=O)c2cnccn2)cc1` (centres undefined), the inhibition is reported as 4.32%. Compound `COc1cccc(NC(=O)CCNS(=O)(=O)c2ccc3c(c2)oc(=O)n3C)c1` has an inhibition of -10.5%. In the case of `O=C(Nc1ccc2ccccc2c1)Nc1ccc2snnc2c1`, the inhibition is reported as 103% (active). Compound `CCOc1ccc(C(=O)Nc2ccncc2)cc1` has an inhibition of -2.27%. With `Cn1c(-c2ccc(F)cc2)cnc1SCC(=O)NCc1ccco1` the inhibition was 3.48%. `COC(=O)c1ccccc1NC(=O)CSc1nc2c(c(=O)[nH]1)CCC2` showed an inhibition of -3.59%. Work on `NC(=O)c1ccc(NC(=O)COC(=O)c2ccc([N+](=O)[O-])cc2)cc1` yielded an inhibition of 7.68%. Work on `CC(C)OC(=O)c1ccc(COc2ccc3ccc(=O)oc3c2)o1` yielded an inhibition of 0.87%. `CCc1ccccc1OCC(=O)Nc1ccc2c(c1)OCCO2` gave an inhibition of -5.94%. With `Cn1c(=O)[nH]c(=O)c2c1[nH]c(=S)n2Cc1ccccc1` the inhibition was 9.15%. For `COc1cccc(CNn2cn[nH]c2=S)c1OCc1ccccc1`, the inhibition was 7.14%. `COc1ccc(C(=O)Nc2ccccc2C(=O)N/N=C/c2ccc(O)c(OC)c2)cc1` gave an inhibition of 6.06%. Work on `COc1ccc(C(=O)N[C@H](C(=O)NCc2ccccc2)C(C)C)cc1` yielded an inhibition of 5.98%. `CCc1nccn1S(=O)(=O)c1cccc([N+](=O)[O-])c1` was tested, and the inhibition was 31.4% (active). `CCN(CC)c1ccc2cc(C(N)=O)/c(=N\NC(=O)c3ccncc3)oc2c1` showed an inhibition of 9.01%. `CCOc1ccc(C(=O)NC(=S)Nc2ccc(NC(=O)C(C)C)cc2)cc1[N+](=O)[O-]` was tested, and the inhibition was 43.3% (active). `O=C(OCC1O[C@@H](OC(=O)c2cc(O)c(O)c(O)c2)[C@@H](OC(=O)c2cc(O)c(O)c(O)c2)[C@@H](OC(=O)c2cc(O)c(O)c(O)c2)[C@@H]1OC(=O)c1cc(O)c(O)c(O)c1)c1cc(O)c(O)c(O)c1` (some centres undefined) was tested, and the inhibition was 36.5% (active). In the case of `CCN(CC)CCN1C(=O)C2C(C(=O)Nc3ccc(Br)cc3)C3C=CC2(O3)C1C(=O)NC1CCCCC1` (centres undefined), the inhibition is reported as 5.67%. For `CCc1ccc(C(=O)NN=C2CCCCCC2)s1`, the inhibition was 4.85%. For `CC(C)C[C@H]1CN=C(Nc2ccccc2)N1CC1CCCCC1`, the inhibition was 0.22%.
